PubChem BioAssay (EPA / NIEHS)
Results filed as inconclusive are left out. Calls of active or inactive are those of the source. Rule for the calls, unless noted: active = hit-call score of the fitted dose curve at least 0.9, where 1 is the maximum; inconclusive = response in the unintended direction; inactive = score below 0.9.

Legend:
[1] = TOX21_p53_BLA_p2_viability: Viability Assessment in the Tox21 HCT-116 p53 Agonism Beta-lactamase Assay, Phase 2 (AID 2283591);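 note: compound exposure lasted 16 h at 37 °C; actives lower the ATP signal meaning cytotoxicity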
How it was run: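 HCT-116 p53-bla cells (4000/well) rested 5 h at 37C, then received compounds in DMSO (217-fold dilution) for 16 h at 37C, 5% CO2. After the CCF4 read, CellTiter-Glo was added; ATP luminescence was read after 30 min at room temperature.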

[2] = target: Cellular tumor antigen p53 (Homo sapiens) (UniProt P04637); test: TOX21_p53_BLA_p2_ratio: Tox21 HCT-116 p53 Agonism Beta-lactamase Assay, Ratio, Phase 2 (AID 2283592)
How it was run: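 DMSO-normalized, positive-direction endpoint derived from the 460 nm/530 nm FRET ratio in HCT116 p53 beta-lactamase reporter cells exposed 16 h at 37C and loaded with CCF4-AM for 2 h.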

[3] = TOX21_p53_BLA_p3_viability: Viability Assessment in the Tox21 HCT-116 p53 Agonism Beta-lactamase Assay, Phase 3 (AID 2283593);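 note: cells exposed to compound for 16 h before reading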
How it was run: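 HCT-116 cells (4000/well) rested 5 h at 37C, then got DMSO compounds by pin tool (217-fold dilution) for 16 h at 37C, 5% CO2. After the bla read, CellTiter-Glo was added and luminescence read at 30 min, room temperature.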

[4] = target: Cellular tumor antigen p53 (Homo sapiens) (UniProt P04637); test: TOX21_p53_BLA_p3_ratio: Tox21 HCT-116 p53 Agonism Beta-lactamase Assay, Ratio, Phase 3 (AID 2283596)
How it was run: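 Cells were seeded at 4000/well, rested 5 h at 37C, then dosed with DMSO compound solutions (217-fold dilution) for 16 h. CCF4-AM substrate was loaded for 2 h at room temperature, and the 460/530 nm emission ratio was fitted for gain of signal versus DMSO.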

[5] = TOX21_p53_BLA_p4_viability: Viability Assessment in the Tox21 HCT-116 p53 Agonism Beta-lactamase Assay, Phase 4 (AID 2283597);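 note: hits lower the luminescence signal meaning cytotoxicity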
How it was run: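 In this multiplexed secondary endpoint, HCT116 cells (4000 per well, compound at 5 h, 16 h treatment) received CellTiter-Glo after the beta-lactamase read. Luminescence after 30 min RT reflects ATP, and falling signal marks cytotoxicity.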

[6] = TOX21_p53_BLA_p5_viability: Viability Assessment in the Tox21 HCT-116 p53 Agonism Beta-lactamase Assay, Phase 5 (AID 2283600)
How it was run: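 Here cell health was gauged by ATP levels in wells holding 4000 cells, each treated 16 h with DMSO-delivered compounds at 217-fold dilution; reduced luminescence marked toxicity.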

[7] = target: Cellular tumor antigen p53 (Homo sapiens) (UniProt P04637); test: TOX21_p53_BLA_p4_ratio: Tox21 HCT-116 p53 Agonism Beta-lactamase Assay, Ratio, Phase 4 (AID 2283601)
How it was run: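 HCT116 cells carrying an inducible beta-lactamase reporter were plated at 4000 cells/well, rested 5 h, then exposed to compounds in DMSO (217-fold dilution) for 16 h at 37C. CCF4-AM substrate was loaded 2 h at room temperature; 460/530 nm emission ratio scored gain-of-signal versus DMSO.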

[8] = CCTE_Harrill_HTTr_Viability_MCF7: CCTE's 6-hour Cell Viability Assessment for the High-Throughput Transcriptomics (HTTr) Platform, in MCF-7 cells cultured in DMEM + 10% fetal bovine serum, Harrill Lab (AID 2284010; active = hit-call score of the fitted dose curve at least 0.9, where 1 is the maximum; inactive = score below 0.9)
How it was run: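 Propidium iodide exclusion, imaged by high-content analysis, gauged viability after a six-hour exposure across eight concentrations. Cells were MCF-7 grown in DMEM with 10% fetal bovine serum; fits run in both directions against DMSO.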

[9] = CCTE_Harrill_HTTr_Apoptosis_MCF7: CCTE's 6-hour Apoptosis Assessment for the High-Throughput Transcriptomics (HTTr) Platform, in MCF-7 cells cultured in DMEM + 10% fetal bovine serum, Harrill Lab (AID 2284011; active = hit-call score of the fitted dose curve at least 0.9, where 1 is the maximum; inactive = score below 0.9)
How it was run: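 Apoptosis in MCF-7 cells grown in DMEM with 10% fetal bovine serum was scored after a six hour exposure by high content imaging of caspase-3/7 activation (CellEvent Caspase 3/7 Green), with DMSO serving as negative control and baseline.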

[10] = CCTE_Harrill_HTTr_CellCount_MCF7: CCTE's Cell Proliferation Assessment for the High-Throughput Transcriptomics (HTTr) Platform, Harrill Lab (AID 2284012);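 note: cells exposed to compound for six hours; intended direction is loss of nuclei count meaning fewer cells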
How it was run: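 Cell count from high-content imaging of Hoechst-labeled nuclei serves as viability/growth readout. Chemicals were applied to MCF-7 cells in eight concentrations for six hours, with fitting in both directions relative to DMSO.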

[11] = target: Cellular tumor antigen p53 (Homo sapiens) (UniProt P04637); test: TOX21_p53_BLA_p5_ratio: Tox21 HCT-116 p53 Agonism Beta-lactamase Assay, Ratio, Phase 5 (AID 2283599)
How it was run: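 HCT-116 cells carrying a p53-inducible beta-lactamase reporter were seeded at 4000 cells/well and dosed after 5 h with compound in DMSO (217-fold dilution). After 16 h at 37C, CCF4-AM substrate was added for 2 h, and the 460/530 nm emission ratio was scored as gain-of-signal versus DMSO.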

Cellular tumor antigen p53 (Homo sapiens), sequence (P04637 whole entry, looked up): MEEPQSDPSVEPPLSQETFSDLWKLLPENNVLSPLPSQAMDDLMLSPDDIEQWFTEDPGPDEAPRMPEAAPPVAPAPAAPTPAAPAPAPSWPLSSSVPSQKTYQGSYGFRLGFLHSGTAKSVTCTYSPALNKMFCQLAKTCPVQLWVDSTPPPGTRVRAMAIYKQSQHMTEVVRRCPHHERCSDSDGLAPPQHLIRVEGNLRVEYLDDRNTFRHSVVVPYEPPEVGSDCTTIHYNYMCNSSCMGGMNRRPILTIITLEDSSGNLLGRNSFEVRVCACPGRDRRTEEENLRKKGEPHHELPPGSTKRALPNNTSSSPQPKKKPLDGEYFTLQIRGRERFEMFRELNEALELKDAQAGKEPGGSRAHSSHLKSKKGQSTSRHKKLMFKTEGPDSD

Structure (SMILES)	outcome [1]	outcome [2]	outcome [3]	outcome [4]	outcome [5]	outcome [6]	outcome [7]	AC50 [5]	outcome [8]	outcome [9]	outcome [10]	outcome [11]
CCCCCCCCS(=O)(=O)Cl	inactive	inactive	inactive	inactive	inactive	inactive	inactive					
CCCCOc1ccc(C(=O)CCN2CCCCC2)cc1	inactive	inactive	inactive	inactive		inactive	inactive	6.37 µM (active)				
O=C(O)c1cc(Cl)cc(Cl)c1	inactive	inactive	inactive	inactive	inactive	inactive	inactive					
C1=CCC(c2ccccc2)CC1 (stereo not given)	inactive	inactive	inactive	inactive	inactive	inactive	inactive		inactive	inactive	inactive	
O=[N+]([O-])c1cccc(I)c1	inactive	inactive	inactive	inactive	inactive	inactive	inactive					
COc1cc(C)nc(-n2nc(C)cc2OC)n1	inactive	inactive	inactive	inactive	inactive	inactive	inactive					
Cc1cccc(C)c1NC(=O)c1ccccc1C(=O)O	inactive	inactive	inactive	inactive	inactive	inactive	inactive					
OC(CCN1CCCC1)(c1ccccc1)C1CCCCC1 (stereo not given)	inactive	inactive	inactive	inactive	inactive	inactive	inactive					
CO[C@H]1/C=C/O[C@@]2(C)Oc3c(C)c(O)c4c(O)c(c5c(c4c3C2=O)=NC2(CCN(CC(C)C)CC2)N=5)NC(=O)/C(C)=C\C=C\[C@H](C)[C@H](O)[C@@H](C)[C@@H](O)[C@@H](C)[C@H](OC(C)=O)[C@@H]1C	inactive	inactive	inactive	inactive	inactive	inactive	inactive					
Nc1cc(-c2ccncc2)c[nH]c1=O	inactive	inactive	inactive	inactive	inactive	inactive	inactive		inactive	inactive		
CC(C)(C(=O)O)c1ccc(C(O)CCCN2CCC(C(O)(c3ccccc3)c3ccccc3)CC2)cc1 (stereo not given)	inactive	inactive	inactive	inactive	inactive	inactive	inactive					
Cc1c(-c2ccccc2)oc2c(C(=O)OCCN3CCCCC3)cccc2c1=O	inactive	inactive	inactive	inactive		inactive						inactive
CN(C)CCc1c[nH]c2ccc(CS(=O)(=O)N3CCCC3)cc12	inactive	inactive	inactive	inactive	inactive		inactive					
CCc1nnc(NS(=O)(=O)c2ccc(N)cc2)s1	inactive	inactive	inactive	inactive		inactive						inactive
